According to PubChem BioAssay AID1159580 (chemical genetic matrix, 2015):
“And” between values parts separate entries of the source, which are not always exact repeats. Equal entries are not always repeated. Screen size: about 5,500 compounds; about 2,000 (36%) were called active. Another 18% or so got no clear call; they are omitted. No stated cut-off is given here; in the data, active means normalized growth mostly below about 0.91 (no sharp cut-off); inconclusive means no clear call, values can overlap the other calls; inactive means mostly above about 0.92. Some of the results follow.

Assay: chemical genetic growth profiling, strain panel (AID 1159580);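 further: tested at 20 µM; growth read once vehicle control cultures reached saturation at 30 °C; 1 = growth at the plate median or of vehicle wells; lower values mean less growth of the strain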
Conditions: S. cerevisiae deletion strains, growth OD

Measured: normalized growth

C[C@]12C=CC(=O)C=C1CCC1C3C[C@@H](O)[C@](O)(C(=O)CO)[C@@]3(C)C[C@H](O)[C@@]12F (some centres undefined)
inactive: locus YAL021C, strain ccr4, active compounds read low 0.932 | locus YAL026C, strain drs2, active compounds read low 0.992 | locus YAL030W, strain snc1, active compounds read low 0.996 | locus YBL061C, strain skt5, active compounds read low 0.984 | locus YBR009C, strain hhf1, active compounds read low 0.999 | locus YBR021W, strain FUR4, active compounds read low 1.02 | locus YBR023C, strain chs3, active compounds read low 0.961 | locus YBR171W, strain sec66, active compounds read low 0.976 | locus YBR229C, strain ROT2, active compounds read low 1.01 | locus YBR231C, strain swc5, active compounds read low 1.01 | locus YBR279W, strain paf1, active compounds read low 0.973 | locus YCL011C, strain gbp2, active compounds read low 0.974 | locus YCL016C, strain dcc1, active compounds read low 0.958 | locus YCL029C, strain bik1, active compounds read low 0.98 | locus YCL061C, strain MRC1, active compounds read low 0.996 | locus YCL069W, strain vba3, active compounds read low 0.983 | locus YCR088W, strain abp1, active compounds read low 0.985 | locus YDL005C, strain med2, active compounds read low 0.997 | locus YDL035C, strain GPR1, active compounds read low 1.02 | locus YDL040C, strain nat1, active compounds read low 0.992 | locus YDL074C, strain BRE1, active compounds read low 1.04 | locus YDL101C, strain DUN1, active compounds read low 1.02 | locus YDL134C, strain PPH21, active compounds read low 1 | locus YDL185W, strain tfp1, active compounds read low 0.973 | locus YDL192W, strain arf1, active compounds read low 0.984 | locus YDR001C, strain nth1, active compounds read low 0.983 | locus YDR069C, strain doa4, active compounds read low 0.954 | locus YDR101C, strain arx1, active compounds read low 0.971 | locus YDR137W, strain rgp1, active compounds read low 0.965 | locus YDR150W, strain NUM1, active compounds read low 1.02 | locus YDR159W, strain sac3, active compounds read low 0.975 | locus YDR162C, strain NBP2, active compounds read low 1 | locus YDR195W, strain ref2 0.991 | locus YDR297W, strain sur2, active compounds read low 0.994 | locus YDR318W, strain mcm21, active compounds read low 0.985 | locus YDR334W, strain swr1, active compounds read low 0.976 | locus YDR335W, strain msn5, active compounds read low 0.984 | locus YDR388W, active compounds read low 0.982 | locus YDR392W, strain spt3, active compounds read low 0.896 | locus YDR502C, strain sam2, active compounds read low 0.981 | locus YEL003W, strain gim4, active compounds read low 1 | locus YEL037C, strain rad23, active compounds read low 0.987 | locus YEL061C, strain CIN8 (second series), active compounds read low 0.991 | locus YEL061C, strain CIN8, active compounds read low 1.01 | locus YER015W, strain faa2, active compounds read low 0.999 | locus YER016W, strain bim1, active compounds read low 0.942 | locus YER110C, active compounds read low 0.979 | locus YER111C, strain swi4, active compounds read low 0.975 | locus YER155C, strain BEM2 (second series), active compounds read low 0.989 | locus YER155C, strain BEM2, active compounds read low 1.01 | locus YER167W, strain BCK2, active compounds read low 1 | locus YFR010W, strain ubp6, active compounds read low 1 | locus YGL078C, strain dbp3, active compounds read low 0.981 | locus YGL086W, strain mad1, active compounds read low 0.996 | locus YGL167C, strain pmr1, active compounds read low 0.992 | locus YGL173C, strain kem1, active compounds read low 0.98 | locus YGL227W, strain vid30, active compounds read low 0.962 | locus YGL240W, strain doc1, active compounds read low 0.991 | locus YGL248W, strain PDE1, active compounds read low 1.02 | locus YGL253W, strain hxk2, active compounds read low 0.98 | locus YGR135W, strain pre9, active compounds read low 0.99 | locus YGR229C, strain SMI1, active compounds read low 1.01 | locus YGR252W, strain gcn5, active compounds read low 1.01 | locus YHR013C, strain ard1, active compounds read low 0.952 | locus YHR027C, strain rpn1, active compounds read low 0.998 | locus YHR030C, strain SLT2, active compounds read low 1.01 and 0.984 | locus YHR079C, strain IRE1 (second series), active compounds read low 0.973 | locus YHR079C, strain IRE1, active compounds read low 0.991 | locus YHR094C, strain hxt1, active compounds read low 0.984 | locus YHR129C, strain ARP1, active compounds read low 1.02 | locus YHR142W, strain chs7, active compounds read low 0.956 | locus YHR200W, strain rpn10, active compounds read low 0.988 | locus YIL066C, strain RNR3, active compounds read low 1.01 | locus YIL073C, strain SPO22, active compounds read low 0.984 | locus YIL125W, strain kgd1, active compounds read low 0.989 | locus YIR030C, strain dcg1, active compounds read low 0.98 | locus YJL092W, strain hpr5, active compounds read low 0.99 | locus YJL095W, strain BCK1 (second series), active compounds read low 0.995 | locus YJL095W, strain BCK1, active compounds read low 1.03 and 0.985 | locus YJL115W, strain asf1, active compounds read low 0.971 | locus YJL129C, strain trk1, active compounds read low 0.948 | locus YJL134W, strain LCB3, active compounds read low 1.01 | locus YJL154C, strain vps35, active compounds read low 0.967 | locus YJL164C, strain tpk1, active compounds read low 1.01 | locus YJL166W, strain qcr8, active compounds read low 1.01 | locus YJL168C, strain set2, active compounds read low 0.989 | locus YJL187C, strain SWE1 (second series), active compounds read low 1.01 | locus YJL187C, strain SWE1, active compounds read low 0.982 | locus YJR043C, strain POL32, active compounds read low 1.02
